Source: PubChem (National Center for Advancing Translational Sciences (NCATS))
Rows were chosen to be rich in hits. Some 9.4% of all compounds tested hit in one or more screens of this group.
AMA1-RON2 inh: inhibitors of Plasmodium falciparum AMA1-RON2 interaction; AID 720542; AlphaScreen AMA1-biotinylated RON2 peptide binding; Potency, µM (top dose mostly 58.2 µM), without a hit: at the top dose activity change, negative = inhibition, actives largely listed as inhibitors; hit rate 0.2% among 360,000;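 note: 0% = vehicle wells and -100% = peptide control; nearly all actives have a fitted effect of over 45% in size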
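AMA1 (3D7) with his tag at 25 nM final met compounds first, then biotinylated RON2 peptide at 25 nM; detection used donor plus acceptor beads, 10 µg/mL apiece, read by AlphaScreen after 30 min at room temperature.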
Pf growth 48h: inhibits P. falciparum growth in the first generation, 48 h | P. falciparum luciferase growth in erythrocytes, 48 h | Potency, µM (titrated, usually from 28.7 µM), inactives show at the top dose activity change, negative = inhibition, most hits filed as inhibitors | hit rate 5.9% among 310,000; note: % is set by controls: 0 for no effect and ±100 for the full control effect
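Growth was read as firefly luciferase luminescence after a 48 h, 37 C, 5% CO2 exposure of compounds to reporter-bearing P. falciparum cultures (0.1% parasitemia, 2% hematocrit final) in Albumax-supplemented RPMI 1640.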
Pf growth 96h: inhibits malaria parasite growth, 96 h; Potency, µM (doses to about 28.7 µM), inactives show at the top dose activity change, negative = inhibition, most hits filed as inhibitors; P. falciparum luciferase reporter growth, 96 h; hit rate 6.9% among 320,000; note: % is set by controls: 0 for no effect and ±100 for the full control effect
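Delayed-death screen, second-generation endpoint: infected erythrocytes, 2% hematocrit, 0.05% parasitemia final; 96 hours at 37 C, 5% CO2; luciferase detection reagent; luminescence decrease equals reduced growth.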
SARS PLpro yeast: blocks SARS-CoV papain-like protease in a yeast assay | S. cerevisiae expressing SARS-CoV PLpro, growth rescue | Potency, µM (doses to about 32.9 µM), inactives show at the highest dose activity, positive = growth rescue, hits mostly activators | hit rate 0.19% among 330,000 | AID 485353; calls by dose curve; note: 0% is about no effect; nearly all actives have a fitted effect of over 55% in size
* marks the source's active call; other numbers are inactive results; u = inconclusive; x = no result shown; [ ] = dose if it differs, or a comment. Unless noted, calls come from the whole dose curve; as a rule, active = well fitted curve in the direction sought with a large enough effect; inconclusive = small, poorly fitted or top-dose-only effect, or another doubt; inactive = no such curve, though single readings can be large; an effect the other way counts as inactive or inconclusive. Potency is the fitted concentration of half-maximal effect.

SMILES	AMA1-RON2 inh	Pf growth 48h	Pf growth 96h	SARS PLpro yeast
c1ccc2c(c1)CCc1c-2nc2ccccc2c1N1CCOCC1	15%	15µM*	u	-2%
CC1(C(=O)NCc2ccccc2)Oc2ccccc2NC1=O (stereo not given)	0%	9%	x	2%
Cc1cc(C)nc(SCC(=O)c2c(N)n(C)c(=O)n(C)c2=O)n1	-3%	25%	x	-1%
COc1cccc(N/C(SCc2ccccc2C)=C(/C#N)C(=O)NCc2cccs2)c1	0%	u	2.1µM*	-3%
CCCc1cc(=O)[nH]c(NCc2ccc(Cl)cc2)n1	0%	-26%	16%	x
CCCCNS(=O)(=O)c1ccc(NC(=O)c2c(-c3ccccc3Cl)noc2C)cc1	10%	x	5.2µM*	0%
c1ccc(-c2cc(-c3nn4c(-c5ccco5)nnc4s3)c3ccccc3n2)cc1	-14%	3.7µM*	x	-1%
Cc1ccc(NC(=O)CCc2ccc(S(=O)(=O)N3CCOCC3)cc2)c(O)c1	-6%	x	x	-2%
CCOC(=O)COc1ccccc1/C=C\[N+](=O)[O-]	-13%	15µM*	107%	-108%
CCNC(=S)N/N=C(\C)c1ccc(N2CCOCC2)cc1	-3%	3%	-23%	-1%
COc1ccc(/C=C/c2c(-c3cccc(C)c3)oc3ccc(N4CCOCC4)cc23)cc1	-27%	x	x	x
COc1ccccc1NC(=O)NC1(C(=O)N2CCCCCC2)CCCCC1	7%	u	498%	15%
Cc1ccc2nc3c(cc(C(=O)NCc4ccco4)c(=N)n3Cc3ccco3)c(=O)n2c1	0%	1.7µM*	-1%	0%
CN1CCN(c2ccc(Cl)cc2NC(=O)C2COc3ccccc3O2)CC1 (stereo not given)	-8%	8.3µM*	2.3µM*	-17%
N#CC1=C(N)Oc2c(c(=O)oc3ccccc23)C1c1ccc(OC(=O)N2CCOCC2)cc1 (stereo not given)	-7%	9.3µM*	12µM*	-19%
CC(NC(=O)Cc1ccccc1)c1cc2c(cc1Br)OCCCO2 (stereo not given)	7%	8%	3%	-5%
c1ccc(NC(c2ccccc2)c2ccncc2)cc1 (stereo not given)	9%	9.3µM*	80%	0%
O=C(C1CC1)N1CCC(c2nc(-c3ccc(S(=O)(=O)NCC4CCCO4)cc3)no2)CC1 (stereo not given)	-1%	9.3µM*	-18%	-3%
Cc1c(C(=O)C(=O)NCc2ccco2)c2ccccc2n1C	-5%	-12%	28%	3%
CC(C)n1ncc2c(C(=O)NCCc3ccc(F)cc3)cc(C3CC3)nc21	14%	9.3µM*	u	2%
O=C(O)C1CCN(C(=O)c2ccc(S(=O)(=O)N3CCCCCC3)cc2)CC1	6%	x	x	x
Cc1ccccc1-n1cc(C(=O)c2cc(Cl)ccc2O)cc(C#N)c1=O	0%	5.2µM*	2.6µM*	-13%
O=S(=O)(CCSc1nc2ccccc2o1)c1nc2ccccc2s1	4%	13µM*	u	-33%
COc1ccc(C(=O)NC2CCc3ccccc32)cc1OC1CCN(C(C)=O)CC1 (stereo not given)	10%	u	13µM*	-3%
CC(=Nc1ccccc1)C1=C(O)C(Cc2ccccc2)NC1=O (stereo not given)	-5%	x	x	x
SMILES	AMA1-RON2 inh	Pf growth 48h	Pf growth 96h	SARS PLpro yeast
O=C(CN1CCN(c2ccccc2F)CC1)Nc1cccnc1Cl	-2%	494%	3%	0%
CC(C)(C)c1ccc(C(=O)CC(=O)c2cc(Cl)ccc2O)cc1	57%	4.7µM*	x	0%
Cc1ccc(S(=O)(=O)n2ccc3c(OCCOCCSCC(NC(=O)OC(C)(C)C)C(=O)O)cccc32)cc1 (stereo not given)	-2%	u	9.3µM*	0%
Cc1[nH]c2ccccc2c1C(=O)CNc1nccs1	12%	-27%	u	0%
COc1ccc(OCc2nnc(SCC(=O)N3CCCC3)o2)cc1	7%	5%	u	2%
O=C(CSc1nnc2scc(-c3ccccc3)n12)c1ccc2c(c1)OCCO2	-1%	x	2.1µM*	2%
c1ccc(-c2ccc(Oc3cc(N4CCOCC4)nc(-c4ccccc4)n3)cc2)cc1	-6%	u	-63%	2%
O=C(CC1(O)C(=O)Nc2ccccc21)c1cccc(-n2cccc2)c1 (stereo not given)	-3%	11%	31%	0%
Cc1ccnc(NC(=O)c2cccc(S(=O)(=O)N3CCCc4ccccc43)c2)c1	-8%	1.9µM*	1.9µM*	-4%
Cc1ccccc1Cn1c2ccccc2c2cn[nH]c(=O)c21	-3%	u	10µM*	6%
CC(C)C(=O)N1CCN(c2ccc(NC(=O)c3ccc([N+](=O)[O-])o3)cc2)CC1	-1%	4.7µM*	22%	-3%
CCOc1ccc(NC(=O)Cc2ccc(S(=O)(=O)N3CCOCC3)s2)cc1OCC	-1%	27%	-8%	-3%
O=C(C[n+]1ccc(/C=N/O)cc1)NCc1ccccc1	-8%	-16%	-21%	0%
O=C(Nc1ccc2c(c1)CCC2)c1cccc(F)c1	-13%[11.6 µM]	175%	265%	-71%
Cc1ccccc1CNC(=O)CC1C(=O)NCCN1Cc1c(F)cccc1Cl (stereo not given)	-9%	0.83µM*	2.3µM*	-1%
Nc1nonc1C(=O)NCCNCc1c(OCc2ccccc2F)ccc2ccccc12	-7%	4.7µM*	x	0%
O=C(Nc1cccnc1)c1ccc(Cl)c(S(=O)(=O)N2CCOCC2)c1	24%	-26%	-23%	2%
CC(Sc1ccc(Cl)cc1)C(=O)Nc1ccccc1-c1ccccc1 (stereo not given)	-2%[11.6 µM]	2.3µM*	-2%	-23%
O=C(NC1CC1)c1cn(Cc2ccccc2)nc1-c1ccccc1	-3%	-25%	-2%	-3%
Cc1cc(=O)oc2cc(OCC(=O)N3c4ccccc4CC3C)ccc12 (stereo not given)	-13%	u	u	6%
CCN(Cc1ccncc1)Cc1cn(C)nc1-c1ccc(Oc2ccccc2)cc1	0%	u	19%	-2%
CCC(C)(C)NC(=O)C(c1ccco1)N(C(=O)Cn1nnc2ccccc21)c1ccc2c(c1)OCO2 (stereo not given)	-2%	u	7.4µM*	8%
